# High-throughput results deposited in PubChem by National Center for Advancing Translational Sciences (NCATS).
# Only some compounds are listed: those with a hit (about 2.1% of all), similar ones and a draw of the others.
# TDP-43 yeast inh = inhibitors of TDP-43 toxicity in yeast | Potency, µM (doses to about 46.1 µM), for the others: at the highest dose growth rescue (activation), usual class: activators | TDP-43 expressing yeast growth rescue, BacTiter-Glo, 24 h | actives 1.8% (n = 410,000); note: % of control where 0% means no effect; nearly all actives have a fitted effect of over 50% in size
#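 Galactose-induced TDP-43 yeast, OD600=0.02, compound pinned; 24 hr, 30 deg C; BacTiter-Glo luminescence for growth. Inhibitors of TDP-43 toxicity read as activators.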
# aSyn rescue = inhibitors of alpha-synuclein toxicity in yeast; AID 652106; Potency, µM (top dose mostly 46.1 µM), for the others: at the top dose growth rescue (activation), most hits filed as activators; Yeast expressing alpha-synuclein, growth rescue, BacTiter-Glo, 24 h; actives 0.14% (n = 370,000); note: % of control where 0% means no effect; nearly all actives have a fitted effect of over 65% in size
#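 Screening used galactose-induced yeast with toxic alpha-synuclein levels, exposed to compound for 24 hr at 30 deg C. Cell growth, read with BacTiter-Glo luminescence, gave the measured signal.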
# Abeta rescue = compounds reversing amyloid beta toxicity in yeast; yeast expressing A-beta42, growth rescue, OD600, 48 h; response scale: 0% DMSO, 100% iron-clioquinol control; Potency, µM (series often up to 46.1 µM), usual class: activators; actives 0.063% (n = 410,000); AID 1347071; note: nearly all actives have a fitted effect of over 55% in size
#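 Growth rescue measured by 600 nm absorbance after 48 h yeast culture at 30 C with compound. Values normalized between DMSO and an equimolar ferric chloride plus clioquinol control.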
# FUS yeast rescue = rescues growth of FUS-expressing yeast. actives 0.24% (n = 390,000). Potency, µM (top dose mostly 76.6 µM), hits mostly activators. S. cerevisiae FUS-expressing, growth rescue, OD600, 24 h;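 note: plate controls were DMSO vehicle for no effect and reference control for full effect; nearly all actives have a fitted effect of over 55% in size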
#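 Yeast FUS proteinopathy model; galactose-induced FUS (2%), starting OD 0.005. Cpds in dilution series, 24hr, 30C, 99% humidity. Abs 600 nm growth. Pos ctrl CP55940 (top 92uM final); neg ctrl DMSO.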
# Starred values were filed as active, the others as inactive; i = inactive; ? = inconclusive; . = no result shown; ! = a repeat was not active; [ ] = remark or other dose. Calls come from the whole dose curve; as a rule, active = well fitted curve in the direction sought with a large enough effect; inconclusive = small, poorly fitted or top-dose-only effect, or another doubt; inactive = no such curve, though single readings can be large; an effect the other way counts as inactive or inconclusive. Potency is the fitted concentration of half-maximal effect.
SMILES,TDP-43 yeast inh,aSyn rescue,Abeta rescue,FUS yeast rescue
Cc1cc(N2CCN(c3ccccc3)CC2)n2cnnc2n1,8%,.,i,i
Cc1ccc(CNc2nc(C)nc3sc4c(c23)CCC4)cc1,-6%,0%,i,i
COc1ccccc1NC(C)C(=O)c1c[nH]c2ccccc12 (stereo not given),.,-13%,.,.
CCOc1ccc(NC(=O)CSc2nnc3c(n2)[nH]c2ccc(S(=O)(=O)N4CCCCC4)cc23)cc1,.,-5%,.,.
COc1ccc([C@H]2CC(=O)C=C(c3ccc(SC)cc3)C2)cc1,8%,6%,i,i
CCCCC(=O)NC(=S)Nc1cc([N+](=O)[O-])ccc1OC,7.1µM*,-15%,i,i
CCCCc1ccc(/C=C(\C#N)C(N)=S)s1,20µM*,24%,?,i
Cc1ccc2c(C(=O)CNc3nccs3)c[nH]c2c1,.,-3%,.,.
CC1(C(=O)Nc2ccc3c(c2)OCCO3)CCN1C(=O)C1(c2ccc(Cl)cc2)CC1 (stereo not given),35µM*,6%,i,i
COc1ccc(OC)c(S(=O)(=O)N2CCCC(C(=O)Nc3c(C)n(C)n(-c4ccccc4)c3=O)C2)c1 (stereo not given),.,.,.,i
CC(C)(C)c1cc(NS(=O)(=O)c2ccc3c(c2)OCCO3)on1,13µM*,-2%,?,i
O=C1c2nc3ccccn3c2C(=O)N1Cc1ccccc1,0%,10%,i,i
COc1ccc(OC)c(NC(=O)c2nc(S(=O)(=O)Cc3ccc(F)cc3)ncc2Cl)c1,3.2µM*,.,i,i
COc1cccc(OC)c1-c1nn2c(-c3ccccc3Cl)nnc2s1,16µM*,-1%,i,?
CCOC(=O)Cc1csc(NC(=O)COc2ccc(C)cc2)n1,11µM*,-10%,?,i
Cc1cccc(C)c1NC(=O)C(C1CC1)n1c(=O)c(-c2ccccc2)nc2ccccc21 (stereo not given),13µM*,?,i,i
O=C(NCCc1ccccc1)OCc1cn(Cc2cc(F)ccc2F)nn1,.,.,.,i
CCOC(=O)c1nnn(-c2nonc2N)c1CSc1ccccc1,?,14%,i,i
COc1ccc(CNC(=O)C(c2ccc(C)cc2)N(Cc2cccs2)C(=O)c2ccc3c(c2)OCCO3)cc1 (stereo not given),-23%,-6%,i,5µM*
COc1cccc(NC(=O)Nc2ccccc2SC)c1,20µM*,-9%,i,i
COc1ccc(CNc2ncnc3nc[nH]c23)cc1,.,2%,.,.
CCOC(=O)N1CCN(C(=O)CN2C(=O)/C(=C\c3cccc(OC)c3)SC2=S)CC1,.,14%,.,.
Cc1cccc(NC(=O)c2ccc(N3CCOCC3)c([N+](=O)[O-])c2)n1,?,2%,i,i
COc1ccc(-c2csc(-n3cccn3)n2)cc1,10µM*,2%,i,i
CCc1ccc(NS(=O)(=O)c2ccc3[nH]cc(C(=O)NC4CCCC4)c(=O)c3c2)cc1,11%,.,i,28µM*
SMILES,TDP-43 yeast inh,aSyn rescue,Abeta rescue,FUS yeast rescue
COc1ccc(-c2cc(C3CCN(c4ccc(C(C)=O)cc4[N+](=O)[O-])CC3)[nH]n2)cc1,-2%,1%,?,i
Cc1ccc(Nc2nc3ccccc3c3nnc(C)n23)cc1Cl,13%,.,i,i
O=C(/C=C/c1ccc2c(c1)OCO2)c1ccco1,16µM*,10%,i,.
CC(Oc1cccc(Br)c1)C(=O)NNC(=O)c1ccccn1 (stereo not given),25µM*,?,?,i
CNc1nc(N2CCCN(C)CC2)nc2cc(OC)c(OC)cc12,.,-7%,.,.
O=C1CC2(CCN(S(=O)(=O)c3ccccc3)CC2)Oc2ccccc21,20µM*,15%,i,i
COC(=O)CNC(=O)[C@H](Cc1ccccc1)NC1(C(=O)NCCc2c[nH]c3ccccc23)CCCCC1,.,.,.,i
COc1ccc2[nH]c(-c3ccccc3)cc2c1,13µM*,1%,i,i
CC(=O)c1ccc(N2CCN(C(=O)Nc3ccc(C(C)C)cc3)CC2)cc1,18µM*!,-23%,i,i
CCSc1nnc(NC(=O)c2ccc3ccccc3n2)s1,-1%,-11%,i,i
C[C@@H]1CN([C@H](C)CO)C(=O)c2cc(NC(=O)Nc3ccc(C(F)(F)F)cc3)ccc2O[C@H]1CN(C)C(=O)Nc1ccc(F)cc1,-16%,1%,i,28µM*
Cc1cccc(-c2cc(NC(=O)C(C)(C)C)n(-c3ccccc3)n2)c1,?,.,i,i
